A selection: hits, their analogues and other compounds. The true share with any hit is near 12%.
BAZ2B inh – blocks human BAZ2B; actives 4.4% (n = 360,000); AlphaScreen BAZ2B-H3K14Ac peptide displacement; Potency, µM (top dose mostly 114 µM), for inactives: top-dose activity change, negative = inhibition, actives largely listed as inhibitors; note: % is set by controls: 0 for no effect and ±100 for the full control effect; nearly all actives have a fitted effect of over 60% in size
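Multi-concentration screen (max 110 uM) measuring displacement of acetylated histone H3 peptide from BAZ2B by AlphaScreen, using 50 nM protein, 50 nM peptide and 10 ug/mL streptavidin donor plus Ni-chelate acceptor beads.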
HP1b binding inh – inhibitors of HP1-beta chromodomain binding to methylated histone tails; Potency, µM (series often up to 114 µM), inactives show at the top dose activity change, negative = inhibition, usual class: inhibitors; actives 0.56% (n = 390,000); AID 540317; AlphaScreen HP1-beta / biotin-H3K9me3 peptide binding; P83916; note: nearly all actives have a fitted effect of over 70% in size
Target sequence (P83916 whole entry, looked up): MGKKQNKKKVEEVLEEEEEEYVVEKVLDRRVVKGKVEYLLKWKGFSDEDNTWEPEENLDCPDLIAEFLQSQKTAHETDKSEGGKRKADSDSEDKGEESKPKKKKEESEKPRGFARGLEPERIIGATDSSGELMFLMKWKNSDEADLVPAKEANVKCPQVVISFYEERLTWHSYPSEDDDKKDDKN
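Compound inhibition of the preformed complex between 50 nM HP1-beta and 50 nM biotinylated H3K9me3 peptide was read by AlphaScreen. Buffer was PBS pH 7.4 with 0.01% Tween-20. Incubations ran 30 min at room temperature, with 10 ug/mL donor/acceptor beads.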
Sfp PPTase inh – inhibitors of Bacillus subtilis Sfp phosphopantetheinyl transferase; Q9F4F7; Biochemical Sfp PPTase activity, qHTS; Potency, µM, without a hit: largest response in the series, negative = inhibition, actives largely listed as inhibitors; actives 3.5% (n = 310,000);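 note: the enzyme is Sfp with the accession as filed and its product quenches rhodamine fluorescence; 0% = enzyme reaction without inhibitor and -100% = no enzyme wells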
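Fluorescence-quenching assay with 15 nM Sfp, 5 uM rhodamine-CoA and 12.5 uM BHQ-2-labelled ybbR peptide in pH 7.6 Hepes/MgCl2 buffer. Enzyme was pre-incubated with compound for 15 min at room temperature. Rate was taken from the 30-min fluorescence change (525/598 nm).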
JMJD2A Tudor inh – inhibitors of human JMJD2A Tudor domain; AlphaScreen JMJD2A-Tudor / H3K4me3 peptide binding; Potency, µM (highest dose often 114 µM), inactives show top-dose activity change, negative = inhibition, usual class: inhibitors; actives 4.4% (n = 390,000); note: % is set by controls: 0 for no effect and ±100 for the full control effect; nearly all actives have a fitted effect of over 50% in size
G9a block – inhibitors of human histone lysine methyltransferase G9a | actives 8.8% (n = 350,000) | G9a H3K9 monomethylation, AlphaScreen, 2 h | Q96KQ7 | AID 504332 | Potency, µM (top dose mostly 102 µM), without a hit: at the highest dose activity, negative = inhibition, actives largely listed as inhibitors; note: % is set by controls: 0 for no effect and ±100 for the full control effect; nearly all actives have a fitted effect of over 75% in size
Target sequence (Q96KQ7 913-1193 limits assumed): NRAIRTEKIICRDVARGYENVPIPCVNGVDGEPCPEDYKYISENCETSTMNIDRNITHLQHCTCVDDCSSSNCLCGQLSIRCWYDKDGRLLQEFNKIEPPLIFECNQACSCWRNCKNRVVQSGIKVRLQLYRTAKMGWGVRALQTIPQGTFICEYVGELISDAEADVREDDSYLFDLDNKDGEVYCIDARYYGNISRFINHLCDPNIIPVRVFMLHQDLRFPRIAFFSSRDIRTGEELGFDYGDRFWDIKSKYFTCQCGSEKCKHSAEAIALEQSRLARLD
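Signal arises when biotinylated H3K9 peptide, once monomethylated, bridges streptavidin donor and antibody-captured acceptor beads. Enzyme at 20 nM was preincubated 15 min with test compounds; peptide 500 nM and SAM 20 uM then reacted for 2 h.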
* = called active by the depositor; ? = inconclusive; . = not tested or not shown; [ ] = dose if it differs, or a comment. Calls come from the whole dose curve; as a rule, active = well fitted curve in the direction sought with a large enough effect; inconclusive = small, poorly fitted or top-dose-only effect, or another doubt; inactive = no such curve, though single readings can be large; an effect the other way counts as inactive or inconclusive. Potency is the fitted concentration of half-maximal effect.

SMILES | BAZ2B inh | HP1b binding inh | Sfp PPTase inh | JMJD2A Tudor inh | G9a block
Cc1cccc(N2CCN(C(c3ccccc3)c3nnc(-c4ccccc4Cl)o3)CC2)c1C (configuration not stated) | 0.0% | 23.1% | . | 7.5% | -4.5%[59 µM]
COc1ccccc1NS(=O)(=O)c1ccc(NN=C2CCCCC2)c([N+](=O)[O-])c1 | 8.91µM* | ? | -1.0% | ? | 25.1µM*
COc1ccccc1N1C(=O)CC(Nc2ccc(N3CCOCC3)cc2)C1=O (configuration not stated) | ? | ? | 79.4µM* | ? | ?
S=C(c1ccc(-c2ccccc2Cl)o1)N1CCOCC1 | 39.8µM* | ? | 14.1µM* | 39.8µM* | ?
CCOc1ccc(-c2cc(CCCC(=O)NCCc3ccc(Cl)cc3)no2)cc1 | -5.1% | 36.9% | . | 1.3% | 17.2%[59 µM]
CCOC(=O)COc1ccc(/C=C2/C(=O)NN(c3ccc(F)cc3)C2=O)cc1OC | -8.6% | 14.0% | ? | ? | -6.5%[0.501 µM]
CC(C)OCCCNCC(O)c1ccccc1 (configuration not stated) | 79.4µM* | ? | -13.2% | 20µM* | ?
Cc1ccc(C)c(N2CCN(C(=O)CS(=O)(=O)c3cccc4nsnc34)CC2)c1 | ? | 3.5%[57 µM] | . | -33.2% | 2.4%[59 µM]
Cc1ccc(CNc2oc(COc3ccccc3Cl)nc2C#N)cc1 | -38.4% | 2.1% | 10.1% | -32.7% | ?
C/C=C/c1ccc(OCC(=O)O)c(OC)c1 | -16.2% | -5.5% | 13.3% | -15.1% | 3.0%
COc1cccc(-n2c(=O)c3sc4ccccc4c3n(CC(=O)Nc3ccc(F)cc3F)c2=O)c1 | -17.2% | 28.6% | . | -11.6% | -26.6%[59 µM]
CC1CCc2[nH]c3ccc(C(=O)N(C)CC(=O)Nc4ccccc4C(F)(F)F)cc3c2C1 (configuration not stated) | 50.1µM* | -27.8% | . | 50.1µM* | 16.6%[2.33 µM]
CC(=O)O[C@H]1CC2(C)[C@@H](C[C@@H](O)[C@H]3[C@@]4(C)CC[C@@H](O)[C@@H](C)[C@@H]4CC[C@@]32C)C1=C(CCC=C(C)C)C(=O)O (some centres not stated) | . | . | . | . | 35.7%[59 µM]
CC(C)OCCCNC(=O)CCCn1c(SCC(N)=O)nc2c(sc3ccccc32)c1=O | -12.6% | 47.7% | . | -4.0% | -4.5%[59 µM]
Cc1cc(C)n(/N=C/c2cc(Cl)cc(Cl)c2O)c(=O)c1 | -22.5% | 25.2% | 9.0% | -21.5% | 2.8%
COc1cc2cc(CCCOC(=O)c3ccc(F)cc3)oc(=O)c2cc1OC | -7.5% | 27.8% | . | -22.5% | -4.9%[0.501 µM]
Cc1ccc(CCC(=O)Nc2ccc(CC(=O)O)cc2)o1 | -19.9% | -0.5% | ? | ? | 56.2µM*
CC1Cc2cccc3c(O)c(C(=O)c4nn[nH]n4)c(=O)n1c23 (configuration not stated) | ? | 60.8% | -32.4% | ? | 8.91µM*
CCn1c(C)nc2cc(C(=O)N/N=C/c3ccccc3)ccc21 | -0.7% | -14.2% | 2.5% | -13.1% | 9.2%
COc1ccc(C(=O)N2CCN(c3cccc(Cl)c3)CC2)cc1 | -4.4% | 37.5% | 10.3% | -15.0% | -8.5%[59 µM]
CC(C)(C)c1ccc(C2CC2C(=O)N/N=C\c2ccc[nH]2)cc1 (configuration not stated) | ? | ? | 15.2% | 56.2µM* | 39.8µM*
COc1ccc(C(CC(=O)N2CCCCC2)c2c(OC)cc(OC)c3c(-c4ccccc4)cc(=O)oc23)cc1 (configuration not stated) | 44.7µM* | -16.7% | -11.5% | 50.1µM* | -2.5%[12.7 µM]
COc1cccc(CNC(=O)Cn2ncn3nc(-c4cccs4)cc3c2=O)c1OC | -14.6% | 22.6% | . | -3.0% | ?
Cc1ccc(C)c(-n2[nH]c3c4c(ccc3c2=O)C(=O)c2ccccc2C4=O)c1 | 44.7µM* | 50.1µM* | -8.2% | ? | -6.6%[59 µM]
Oc1ccccc1C(=S)N1CCN(c2cccc(Cl)c2)CC1 | 44.7µM* | ? | 15.8µM* | ? | -8.6%[0.501 µM]
SMILES | BAZ2B inh | HP1b binding inh | Sfp PPTase inh | JMJD2A Tudor inh | G9a block
Cc1ccc(S(=O)(=O)N2CCCCC2)cc1NC(=O)C1CC(=O)N(c2ccc3c(c2)OCCO3)C1 (configuration not stated) | -3.9% | 36.2% | . | -14.5% | -45.6%
CCOc1ccc(C(=O)c2cn(CC(=O)Nc3cc(OC)cc(OC)c3)c3ccc(F)cc3c2=O)cc1 | 89.1µM* | 25.8% | . | -33.4% | ?
O=C(N/N=C/c1ccc2nccnc2c1)c1ccccc1O | -10.1% | . | 6.6% | . | 16.4%
COc1ccc(CNS(=O)(=O)CCNC(=O)c2cccc(OC)c2)cc1 | 5.2% | 20.9% | . | -13.6% | 50.1µM*
Fc1ccc2[nH]c3c(c2c1)CN(C(=S)NCc1ccccc1)CC3 | 56.2µM* | -18.5% | -24.5% | ? | .
Cc1ccc(OCC(=O)NCCNC(=O)c2ccncc2)cc1 | 9.4% | -0.4% | 8.1% | -9.8% | 12.8%
CN(C)CCCN(C(=O)c1ccc(S(=O)(=O)N2CCCCCC2)cc1)c1nc2c(F)cccc2s1 | ? | -10.7% | -7.5% | -32.3% | .
CCOC(=O)c1c(OCC)[nH]c2c1cc(O)c1ccccc12 | 50.1µM* | ? | ? | 50.1µM* | ?
C/C(=N\OC(=O)c1c(-c2ccccc2Cl)noc1C)c1ccncc1 | -14.9% | 1.2% | 5.01µM* | -10.1% | .
O=C(/C=C1\C(=O)Nc2ccccc21)/C=C1\C(=O)Nc2ccccc21 | 44.7µM* | -1.1% | 1.41µM* | ? | 7.08µM*
O=C(O)C1CC2CCC1CC2 (configuration not stated) | . | 34.9% | . | -6.2% | .
Fc1ccc(-[n+]2nc(Nc3ccccc3)sc2-c2cccc(Cl)c2Cl)cc1 | -36.2% | 17.0% | 1.0% | ? | .
COCCCNC(=S)N/N=C/c1ccc(OC)cc1 | -2.8% | 20.9% | -2.6% | -10.3% | .
Cc1ccc2c(c1)-c1c(ssc1=S)C(C)(C)N2C(=O)CSC1=NCCS1 | 8.91µM* | ? | -2.4% | 5.01µM* | ?
OC(COc1ccc(OCC(O)CN2CCCCCC2)cc1)CN1CCCCCC1 (configuration not stated) | -24.1% | 14.9% | 9.9% | -15.8% | 32.5%[0.501 µM]
CSc1ccc(CN2CCN(C(=O)c3ccncc3)CC2)cc1 | -12.5% | -0.7% | 11.6% | -5.6% | -3.3%
COc1ccc(S(=O)(=O)NCC(c2cccnc2)N2CCN(c3ccccc3)CC2)cc1C (configuration not stated) | ? | -12.9% | -0.1% | ? | 50.1µM*
CC(C)(C)NC(=O)C(c1ccco1)N(C(=O)Cn1nnc(-c2ccc(F)cc2)n1)c1cccc(F)c1 (configuration not stated) | 4.5% | 4.2% | 15.4% | -30.1% | -4.5%[59 µM]
Cn1cccc1/C=C1\Cc2ccccc2C1=O | -25.6% | 20.7% | 11.1% | -9.8% | -8.2%[59 µM]
Oc1ccc(N=Nc2n[nH]c(-c3ccccc3)n2)cc1 | ? | -8.6% | 17.5% | ? | 3.16µM*
COc1cccc(OC)c1C(=O)N1CCN(Cc2ccncc2)CC1 | 20µM* | ? | 10µM* | 8.91µM* | ?

Compound activity deposited in PubChem BioAssay by National Center for Advancing Translational Sciences (NCATS).
